The values that follow come from PubChem BioAssay (NCATS).

Records with an inconclusive call do not appear. Unmarked numbers belong to inactive results. The source made the active and inactive calls. Calls follow the shape of the dose curve; as a rule, active = well fitted curve in the direction sought with a large enough effect; inconclusive = small, poorly fitted or top-dose-only effect, or another doubt; inactive = no such curve, though single readings can be large; an effect the other way counts as inactive or inconclusive.

The nature of assay [1]: BET inhibitor-based combinations targeting novel dependencies in MECOM-rearranged (r) AML: SET-2 cell line (AID 2202231). Also: nearly all actives have a fitted effect of over 35% in size.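 As to viability: plate controls were DMSO treated cells for no effect and wells without cells for full effect.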 The conditions noted are these: SET-2 AML cells viability, CellTiter-Glo luminescence, 48 h; viability: active compounds read low, concentration not given here. In short, it runs like this: (§1)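 Readout: CellTiter-Glo luminescence. Exposure: 48 h, 11 concentrations, 500 cells/well. Metric: AUC and within-line Z-AUC after DMSO/empty-well normalization.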
Background: ATP-based viability assays read luminescence as a measure of living cells.

The nature of assay [2]: BET inhibitor-based combinations targeting novel dependencies in MECOM-rearranged (r) AML: OCI-AML3 cell line (AID 2202232). Also: nearly all actives have a fitted effect of over 35% in size. The note with it: Potency: OCI-AML3 viability. In short, it runs like this:
as §1

The nature of assay [3]: BET inhibitor-based combinations targeting novel dependencies in MECOM-rearranged (r) AML: MV-4-11 cell line (AID 2202233). Also: nearly all actives have a fitted effect of over 45% in size. In short, it runs like this: (§2)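 Seeding density was 500 cells/well, and drug exposure lasted 48 hr under standard culture conditions. Read-out used CellTiter-Glo reagent with a 15 min room-temperature incubation before luminescence measurement; AUC and Z-AUC summarize the normalized responses.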

Assay [4] can be described thus: BET inhibitor-based combinations targeting novel dependencies in MECOM-rearranged (r) AML: HNT-34 cell line (AID 2202234). Also: nearly all actives have a fitted effect of over 35% in size. In short, it runs like this:
as §2

The nature of assay [5]: BET inhibitor-based combinations targeting novel dependencies in MECOM-rearranged (r) AML: UCSD-AML1 cell line (AID 2202235). Also: nearly all actives have a fitted effect of over 40% in size. An outline of the steps: as §2
Assay [6] can be described thus: BET inhibitor-based combinations targeting novel dependencies in MECOM-rearranged (r) AML: AML-191 cell line (AID 2202236; also: nearly all actives have a fitted effect of over 35% in size). An outline of the steps:
as §1

The nature of assay [7]: BET inhibitor-based combinations targeting novel dependencies in MECOM-rearranged (r) AML: AML-194 cell line (AID 2202237; also: nearly all actives have a fitted effect of over 40% in size). In short, it runs like this:
as §1
Potency is read from the fitted curve at half-maximal effect.

Regarding `Cc1cc(I)ccc1Nc1c(C(=O)NOCC2CC2)cc(F)c(F)c1F`, the Potency in assay [1] was 20.9 µM (active); in assay [2], 1.66 µM (active); in assay [3], 16.6 µM (active); in assay [4] it was 14.8 µM (active); in assay [5] it was 5.9 µM (active); in assay [6], 16.6 µM (active). Also, in assay [7], the Potency is 20.9 µM (active).

With `COc1cc(OC)cc(N(CCNC(C)C)c2ccc3ncc(-c4cnn(C)c4)nc3c2)c1`, the Potency in assay [1] was 18.6 µM (active); in assay [2], 18.6 µM (active); in assay [3], 16.6 µM (active); in assay [4], 2.35 µM (active); in assay [5], 10.5 µM (active); in assay [6], 18.6 µM (active). Besides, the Potency in assay [7] is 18.6 µM (active).

The term viability denotes a read-out of living cells in per cent, often relative to untreated cells. For `CN1C(=O)[C@@H](NC(=O)c2n[nH]c(Cc3ccccc3)n2)COc2ccccc21`, the viability in assay [1] is 110%. Further, the Potency entry in assay [2], in assay [3], in assay [4], in assay [5], in assay [6] and in assay [7] was “inactive” throughout.

On to `CCN[C@H]1C[C@H](C)S(=O)(=O)c2sc(S(N)(=O)=O)cc21`, for which the viability in assay [1] was 114%. Also, the Potency entry in assay [2], in assay [3], in assay [4], in assay [5], in assay [6] and in assay [7] was “inactive” each time.

Regarding `O=C([O-])C[O-].[Pt+2]`, the viability in assay [1] is 115%. The Potency result in assay [2], in assay [3], in assay [4], in assay [5], in assay [6] and in assay [7] was “inactive” in each case.

Take `C[C@@H]1C(=O)OC2[C@H](O)[C@]34[C@H]5C[C@@H](C(C)(C)C)[C@]36[C@@H](OC(=O)[C@@H]6O)O[C@@]4(C(=O)O5)[C@]21O` (stereo partly specified): the viability in assay [1] was 115%. Moreover, the Potency entry in assay [2], in assay [3], in assay [4], in assay [5], in assay [6] and in assay [7] was “inactive” throughout.

For `CC[C@H](CC[C@@H](C)[C@H]1CC[C@H]2[C@@H]3CC=C4C[C@@H](O)CC[C@]4(C)[C@H]3CC[C@]12C)C(C)C`, the viability in assay [1] is 104%. For the same compound, the Potency entry in assay [2], in assay [3], in assay [4], in assay [5], in assay [6] and in assay [7] was “inactive” in each case.

In the case of `COc1cc2c(Oc3ccc4[nH]c(C)cc4c3F)ccnc2cc1OCC1(N)CC1`, the Potency was 16.6 µM (active) in assay [1]; 7.42 µM (active) in assay [2]; 8.33 µM (active) in assay [3]; 10.5 µM (active) in assay [4]; 9.34 µM (active) in assay [5]; 7.42 µM (active) in assay [6]. The Potency in assay [7] is 8.33 µM (active).

With `O=c1c(-c2ccc(O)cc2)coc2c([C@@H]3O[C@H](CO)[C@@H](O)[C@H](O)[C@H]3O)c(O)ccc12`, the viability in assay [1] was 113%. Besides, the Potency entry in assay [2], in assay [3], in assay [4], in assay [5], in assay [6] and in assay [7] was “inactive” each time.

In the case of `CCC(=O)NCC[C@@H]1CCc2ccc3c(c21)CCO3`, the viability in assay [1] was 114%. Moreover, the Potency entry in assay [2], in assay [3], in assay [4], in assay [5], in assay [6] and in assay [7] was “inactive” each time.

For `COC(=O)Nc1nc2ccc(C(=O)c3ccccc3)cc2[nH]1`, the Potency in assay [1] is 0.833 µM (active); in assay [2] it was 0.59 µM (active); in assay [3], 0.525 µM (active); in assay [4], 0.263 µM (active); in assay [5] it was 0.296 µM (active); in assay [6] it was 0.263 µM (active). Further, the Potency in assay [7] was 0.332 µM (active).

For the compound `O=c1cc(O)c(Cl)c[nH]1`, the viability in assay [1] was 115%. Also, the Potency entry in assay [2], in assay [3], in assay [4], in assay [5], in assay [6] and in assay [7] was “inactive” each time.

As for `CC[C@@]1(O)C(=O)OCc2c1cc1n(c2=O)Cc2c-1nc1ccccc1c2CCNC(C)C`, the Potency is 0.0166 µM (active) in assay [1]; 0.0047 µM (active) in assay [2]; 0.0042 µM (active) in assay [3]; 0.0037 µM (active) in assay [4]; 0.0074 µM (active) in assay [5]; 0.0118 µM (active) in assay [6]. Also, the Potency in assay [7] was 0.0132 µM (active).

In the case of `CO[C@@H]1[C@@H](O)[C@H](O)[C@@H](n2c3c(Cl)cccc3c3c4c(c5c6cccc(Cl)c6[nH]c5c32)C(=O)NC4=O)O[C@H]1CO`, the Potency is 1.32 µM (active) in assay [1]; 1.32 µM (active) in assay [2]; 0.934 µM (active) in assay [3]; 0.59 µM (active) in assay [4]; 1.05 µM (active) in assay [5]; 2.35 µM (active) in assay [6]. Also, the Potency in assay [7] was 1.32 µM (active).

With `CC1=NN(c2ccc(C(=O)O)cc2)C(=O)/C1=C/c1ccc(-c2cc(C)c(C)cc2[N+](=O)[O-])o1`, in assay [1], the viability is 112%. For the same compound, the Potency in assay [2] is 0.235 µM (active). In addition, the Potency result in assay [3], in assay [4], in assay [5] and in assay [7] was “inactive” each time.

As to `OC1CCC([C@H](O)C[C@H]2c3c(F)cccc3-c3cncn32)CC1` (stereo partly specified), the viability in assay [1] was 118%. Moreover, the Potency result in assay [2], in assay [3], in assay [4], in assay [5], in assay [6] and in assay [7] was “inactive” in each case.

On to `CC1(C)OC2=C(C(=O)c3ccccc3C2=O)[C@H](NCc2ccccc2)[C@@H]1O`, for which the Potency in assay [1] is 6.61 µM (active); in assay [2], 11.8 µM (active); in assay [3] it was 8.33 µM (active); in assay [4], 7.42 µM (active); in assay [5] it was 9.34 µM (active); in assay [6], 7.42 µM (active). Also, the Potency in assay [7] is 7.42 µM (active).

Turning to `CN(C(=O)c1c(O)c2ccccc2n(C)c1=O)c1ccccc1`, the viability in assay [1] is 76.1%. The Potency entry in assay [2], in assay [3], in assay [4], in assay [5], in assay [6] and in assay [7] was “inactive” throughout.

On to `O=C(/C=C/c1ccc(CN(CCO)CCc2c[nH]c3ccccc23)cc1)NO`, for which the Potency in assay [1] was 0.166 µM (active); in assay [2], 0.132 µM (active); in assay [3] it was 0.0934 µM (active); in assay [4] it was 0.148 µM (active); in assay [5], 0.132 µM (active); in assay [7] it was 0.332 µM (active).
